The values below come from PubChem BioAssay AID485313 (National Center for Advancing Translational Sciences (NCATS), 2010).

Out of some 320,000 compounds screened, about 7,600 (2.4%) were called active. A call without a number means that no potency is given here. About 3% were inconclusive and are not listed. Calls follow the shape of the dose curve; as a rule, active = well fitted activation curve with a large enough effect; inconclusive = small, poorly fitted or top-dose-only effect; inactive = no such curve, though single readings can be large or run the other way. This excerpt belongs to a sample that is enriched for actives.
Potency is read from the fitted curve at half-maximal effect.

The experiment is described as follows: qHTS Assay for NPC1 Promoter Activators. Also: nearly all actives have a fitted effect of over 60% in size.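 As to activation: reporter is driven by a mutant NPC1 promoter.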 Conditions: Huh7 NPC1 promoter luciferase reporter, 24 h; series mostly up to 9.22 µM. The essentials: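 Readout is luciferase luminescence, reflecting NPC1 promoter activation in stably transfected Huh7 cells after 24 h compound exposure at 37 °C in reduced-serum medium with 10% FBS.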
(In general: In qHTS, concentration-response curves come from the screen itself.)
Take `Cc1nc(/N=C(\N)NC(=O)NC2CCCCC2)nc2ccccc12`: the Potency entry is “inactive”. In the case of `COc1ccccc1-c1nnc(SCC(=O)N2CC(C)CC(C)C2)o1` (centres undefined), the Potency entry is “inactive”. On to `Cc1ccc(C)c(NC(=O)COC(=O)CSc2ccccc2)c1`, for which the Potency entry was “inactive”. Under `CCCCN(CC(=O)Nc1cccc(S(=O)(=O)N2CCCC2)c1)Cc1nc2ccccc2c(=O)[nH]1` stands “inactive”; under `COc1ccccc1N1CC(C(=O)NCCN2C(=O)S/C(=C\c3cccnc3)C2=O)CC1=O` (centres undefined), “inactive”; under `Clc1ccc(-c2csc(-c3ccncc3)n2)cc1`, “inactive”. Turning to `O=C(NC1CCCC1)c1cc(-c2ccccc2)on1`, the Potency is 1260 nM (active). With `COc1ccc(Cl)cc1NC(=O)COc1ccc2c(c1)OCO2`, the Potency result is “inactive”.

With `COc1ccc(C(=O)NC2=NCCS2)c(OC)c1`, the Potency is 891 nM (active). In the case of `Cc1ccc(OCC(=O)Nc2ccccc2C(=O)NC2CC2)cc1`, the Potency entry is “inactive”. In the case of `CC(=O)c1ccc(S(=O)(=O)NCCC(=O)N2CCN(c3ccccn3)CC2)cc1`, the Potency result is “inactive”.

`CC(=O)Nc1ccc(/C=N/NC(=O)c2cccs2)cc1`: the Potency is 2510 nM (active). For `COc1ccc(S(=O)(=O)N2CCOCC2)cc1C(=O)Nc1nc2ccccc2s1`, the Potency result is “inactive”. In the case of `CNc1nc(SC)nc(N(C#N)CC(=O)OC)n1`, the Potency entry is “inactive”. On to `CCOc1cc(NC(=O)Nc2ccccc2)c(OCC)cc1NC(=O)CC`, for which the Potency entry is “inactive”. In the case of `Cc1cccc(C(=O)c2cccc(C)c2)c1`, the Potency entry is “inactive”. Regarding `Cc1cc(C(=O)Nc2nnc(C3CC3)s2)c(C)s1`, the Potency was 3550 nM (active).

As to `CC(C)CNC(=O)C(=O)NCc1ccccc1`, the Potency result was “inactive”. Under `O=C(Nc1cccc(NC(=O)c2ccccc2[N+](=O)[O-])c1)c1ccccc1Cl` stands “inactive”; under `CCN1C(=O)C(=O)N(CC(=O)Nc2cc(C)ccc2C)C1=O`, “inactive”; under `CN(CC(=O)NC(=O)Nc1ccccc1F)Cc1ccccc1`, “inactive”.

Take `Cc1cnc(C(=O)OCC(=O)N2CCc3ccccc32)cn1`: the Potency entry is “inactive”. In the case of `Cn1c(N)c(C(=O)COC(=O)/C=C/c2cccc(C(F)(F)F)c2)c(=O)n(C)c1=O`, the Potency entry was “inactive”.

In the case of `CC1(C)Cc2ccccc2/C(=C/C(=O)c2ccccc2)N1`, the Potency result was “inactive”.

Take `O=C(COc1ccc2oc3c(c2c1)CCCC3)Nc1ccccn1`: the Potency is 631 nM (active).

For `CN(c1ccccc1)S(=O)(=O)c1ccc(C(=O)NCCc2ccccc2)cc1`, the Potency result was “inactive”. Regarding `CN(C)C(=O)COC(=O)c1cccc(S(=O)(=O)N2CC3(C)CC2CC(C)(C)C3)c1` (centres undefined), the Potency result is “inactive”.

Consider `CC(C(=O)Nc1ccc(S(=O)(=O)N2CCCC2)cc1)N(C)Cc1ccc(F)cc1` (centres undefined), for which the Potency entry is “inactive”.

For the compound `O=C(Nc1ccn(Cc2ccccc2)n1)c1cccc(F)c1`, the Potency was 3980 nM (active). `COc1ccc2nc(NC(=O)c3ccc(Br)s3)sc2c1`: the Potency is 3980 nM (active). Consider `CCN(CC)C(CNC(=O)CSc1nnnn1-c1cccc(F)c1)c1ccco1` (centres undefined), for which the Potency result is “inactive”.

Consider `Cc1ccc(OCC(=O)Nc2ccc(-c3nnc(-c4ccco4)o3)cc2)cc1`, for which the Potency is 2820 nM (active). Take `O=C(NNC(=O)c1ccc(-n2cncn2)c([N+](=O)[O-])c1)c1ccccc1`: the Potency entry is “inactive”. To `COc1cccc(CNC(=O)CN2C(=O)NC(Cc3ccccc3)(c3ccccc3)C2=O)c1` (centres undefined) belongs “inactive”.

For `Cc1[nH][nH]c(=O)c1N=Nc1ccccc1`, the Potency entry was “inactive”.

For the compound `O=C(Nc1cccc(F)c1)NC1CCCc2ccccc21` (centres undefined), the Potency entry is “inactive”. Turning to `Cc1ccc(CNC(=O)c2cccc3c2C(=O)c2ccc(N4CCC(C)CC4)cc2S3(=O)=O)cc1`, the Potency result is “inactive”.

In the case of `Cc1ccc(NC(=O)C(C)Sc2nnc(C3CC3)n2C2CC2)cc1S(=O)(=O)N1CCOCC1` (centres undefined), the Potency result is “inactive”. Under `O=C(Cc1nc2ccccc2[nH]c1=O)c1ccc(Cl)cc1` stands 3160 nM (active); under `C[C@@H](NC(=O)c1nc[nH]c1C(=O)N1CCN(C(=O)OC(C)(C)C)CC1)c1ccccc1`, “inactive”; under `CCCN(CC1CC1)C(=S)NC(=O)c1ccccc1Br`, “inactive”. Under `CCOc1ccc(Nc2nc(Cl)nc(N3CCN(c4ccc(OC)cc4)CC3)n2)cc1` stands “inactive”. With `O=C(NNC(=O)C1CCC1)c1ccccc1`, the Potency entry is “inactive”. Under `CC(C(=O)N1CCc2ccccc21)N(C)CC(=O)Nc1ccc(F)cc1` (centres undefined) stands “inactive”; under `COc1cc(OC)cc(-c2nnc(N(C)C(=O)c3ccncc3)s2)c1`, “inactive”.

For `Cc1cccc(-n2cnc(C(=O)NNC(=S)Nc3ccccc3)c2)n1`, the Potency result is “inactive”. On to `O=[N+]([O-])c1ccc2oc(-c3cccc(O)c3)nc2c1`, for which the Potency entry is “inactive”.

Turning to `CCC(C)N(C)C1CCN(C(=S)Nc2ccc(OC)cc2)CC1` (centres undefined), the Potency entry is “inactive”.

In the case of `CC(C)N(C(=O)CSc1nnc(NC2CC2)s1)c1ccccc1`, the Potency entry is “inactive”. Regarding `O=S(=O)(NCCCCCCNS(=O)(=O)c1c(F)cccc1F)c1ccc2c(c1)OCCO2`, the Potency entry was “inactive”.

On to `N#Cc1nc(Cc2cccc3ccccc23)oc1NCc1ccc2c(c1)OCO2`, for which the Potency result is “inactive”. `COc1ccc(NS(=O)(=O)c2cc(C(=O)Nc3ccccc3C(=O)O)ccc2C)cc1`: the Potency result is “inactive”. Under `O=C(c1ccc(F)cc1)n1cc(C(=S)N2CCOCC2)c2ccccc21` stands “inactive”; under `O=C(c1ccc(F)cc1)n1c(=S)nc2ccccn21`, 355 nM (active). Take `O=C(/C=C/c1ccco1)NC(=S)Nc1ccccc1Br`: the Potency result is “inactive”. With `c1cnc(N2CCN(c3ccc4ccccc4n3)CC2)nc1`, the Potency is 1410 nM (active). To `Cc1ccn2cc(C(=O)NC3CCN(Cc4ccccc4)CC3)nc2c1` belongs “inactive”; to `CCCNC(=O)CCc1c(C)nc2c(c(C)nn2-c2ccc(C)cc2)c1C`, “inactive”; to `CCOc1ncccc1C(=O)Nc1ccc(S(=O)(=O)Nc2nc(C)cc(C)n2)cc1`, “inactive”. Under `COc1ccc(C2/C(=C(/O)c3ccccc3)C(=O)C(=O)N2C)c(OC)c1` (centres undefined) stands “inactive”. With `Cc1cccc(OCC(=O)NCC(=O)N/N=C/c2ccc(N(C)C)cc2)c1`, the Potency result is “inactive”. Under `O=C(Nc1ccccc1N1CCOCC1)c1csc2c1CCCC2` stands “inactive”; under `CCn1ccnc1CN(C)C(=O)c1ccc2nc(Cc3ccc(OC)cc3)oc2c1`, “inactive”; under `O=C(NCCCN1CCN(c2ccc(F)cc2)CC1)Nc1ccc([N+](=O)[O-])cc1`, “inactive”. As for `COc1ccc(C)cc1NC(=O)CN1c2cccc3cccc(c23)S1(=O)=O`, the Potency entry was “inactive”. As for `CCC(=O)c1ccc(OCC(=O)Nc2ccc(N3CCCCC3)cc2)cc1`, the Potency result was “inactive”.

With `COCCCNC(=O)COc1cc(C)c(Cl)c(C)c1`, the Potency entry was “inactive”. As to `CCOc1ccc(NC(=O)CN(C)C(=O)CCSc2ccc(F)cc2)cc1OCC`, the Potency entry is “inactive”. Turning to `O=C(NCCc1ccc(F)cc1)c1ccc(S(=O)(=O)N2CCCCC2)cc1`, the Potency result is “inactive”.

As for `COc1ccccc1-n1ccnc1SCC(=O)NC(C)(C)C`, the Potency result was “inactive”. Consider `O=C(NC1CCCCC1)c1ccc(-c2ccc(Cl)cc2)o1`, for which the Potency was 3160 nM (active). As for `CCOc1ccccc1NC(=O)Cc1cccs1`, the Potency result was “inactive”. Turning to `CC(=O)c1ccc(NC(=O)c2ccc3c(Cl)c4c(nc3c2)CCCC4)cc1`, the Potency entry is “inactive”. Take `COc1ccc2nc(NC(=O)NC3CCCCC3)sc2c1`: the Potency is 3160 nM (active).

In the case of `CCOc1ccc(NC(=O)CN(C)C(=O)Cn2c(=O)cnc3ccccc32)cc1OCC`, the Potency result is “inactive”. On to `COc1ccc(CNC(=O)c2ccc(NS(=O)(=O)c3ccc4[nH]c(=O)[nH]c4c3)cc2)cc1OC`, for which the Potency result was “inactive”.

In the case of `CC(C)(C)OC(=O)Nc1ccc([C@@H](NC(=O)OC(C)(C)C)C(=O)OC(C)(C)C)cc1`, the Potency result is “inactive”. `COc1ccccc1N1CCN(/N=C\C(Br)=C\c2ccccc2)CC1`: the Potency entry is “inactive”. Take `Cc1cc(C)c2nc(NC(=O)C3CCCO3)sc2c1` (centres undefined): the Potency was 3980 nM (active). Under `CC(C)c1ccc(NC(=O)COC(=O)c2ccc(CN3CCCC3=O)cc2)cc1` stands “inactive”. To `O=C(CN1CCCSc2ccccc21)N1CCN(S(=O)(=O)c2cccc(F)c2)CC1` belongs “inactive”; to `COc1ccc(S(=O)(=O)N2CCOCC2)cc1NC(=O)CSc1cc(C)ccc1C`, “inactive”. Take `O=C(NCCS(=O)(=O)NCc1ccc(F)cc1)c1ccccc1`: the Potency result is “inactive”. To `COc1cccc(COc2ccc(N(C)S(=O)(=O)c3ccccc3)cc2)c1` belongs “inactive”.

Take `CCN(CC(=O)Nc1ccc(OC)cc1)C(=O)c1ccc(=O)n(Cc2ccccc2)n1`: the Potency result was “inactive”.

With `Cc1ccc(Nc2nnc(SC(C)C(=O)NC3CC3)s2)cc1` (centres undefined), the Potency result is “inactive”. `CC(C)(C)OC(=O)NCCCCCNC(=O)c1nc[nH]c1C(=O)NCc1ccccc1`: the Potency entry is “inactive”. Regarding `CCc1ccc(N(CC(=O)NCc2cccnc2)S(=O)(=O)c2ccccc2)cc1`, the Potency was 2820 nM (active).

Regarding `C/C(=N\Nc1nc2ccccc2[nH]1)c1cccs1`, the Potency was 2000 nM (active). With `COc1ccc(/C=C2\CCc3ccccc3C2=O)c(OC)c1OC`, the Potency result is “inactive”. For the compound `COc1ccccc1N1CCN(CC(=O)Nc2ccnn2C2CCCC2)CC1`, the Potency result was “inactive”. To `COC(=O)c1ccc(C)c(NC(=O)C2CC(=O)N(C3CCCC(C)C3C)C2)c1` (centres undefined) belongs “inactive”; to `COc1ccc(CNC(=O)c2ccc(Br)s2)cc1OC`, “inactive”; to `Cc1cc(F)ccc1S(=O)(=O)Nc1ccc(C(=O)N(C)Cc2ccco2)cc1`, “inactive”. As to `Nc1nonc1-c1noc(-c2ccc(Br)o2)n1`, the Potency entry was “inactive”.

On to `COc1ccc(C(=O)Nc2cccc(S(C)(=O)=O)c2)cc1`, for which the Potency result is “inactive”. On to `COc1ccc(/C=N/NC(=O)c2ccc3c(c2)OCCO3)c(OC)c1`, for which the Potency result is “inactive”. Regarding `CCN(CC)S(=O)(=O)c1cc(C(=O)Nc2ccccn2)ccc1C`, the Potency was 2240 nM (active).

For the compound `Cc1ccccc1-c1cc(C(=O)NCC2CC2)n(CC2CC(c3cccnc3)=NO2)n1` (centres undefined), the Potency result is “inactive”. Turning to `COC(=O)c1ccc(COC(=O)CNC(=O)c2cccc(OC)c2)o1`, the Potency result is “inactive”. As to `CC1(C)O[C@@H]2[C@H](O1)[C@@H](CO)O[C@H]2n1c(N2CCCCC2)nc2c(N)ncnc21`, the Potency entry is “inactive”. Under `Cc1nc2cc(NC(=O)Nc3cccc(F)c3)ccc2n1C` stands 100 nM (active); under `Cc1ccc(Nc2nc(N3CCOCC3)nc(N3CCOCC3)n2)cc1Cl`, “inactive”; under `COc1nc(-c2ccc(Cl)cc2)ccc1-c1noc(-c2cccs2)n1`, “inactive”.

In the case of `O=[N+]([O-])c1cc(Br)c(O)c(/C=N/Nc2nc3ccccc3s2)c1`, the Potency result is “inactive”. As for `CCc1cccc(C)c1N1C(=O)CN(Cc2ccccc2)C1=S`, the Potency entry is “inactive”. With `O=C(Nc1ccccn1)C1CCN(S(=O)(=O)c2ccc3c(c2)OCCO3)CC1`, the Potency result is “inactive”. Regarding `O=C(CSc1nnc(-c2ccc([N+](=O)[O-])cc2)o1)Nc1ccccn1`, the Potency was 708 nM (active). For the compound `CCN(CC(=O)Nc1ccccc1C(F)(F)F)C(=O)C1CCN(C(=O)Nc2ccccc2)CC1`, the Potency entry was “inactive”.
